SIRT5 block = sirtuin-5 (human) deacylase inhibition. 330,000 compounds, 1.1% hits. inhibition, % at 15 µM. AID 652115. Purified SirT5, succinyl-peptide AMC, trypsin-coupled fluorescence. Q9NXA8; in the data active = inhibition above about 15%
Target sequence (Q9NXA8 whole entry, looked up): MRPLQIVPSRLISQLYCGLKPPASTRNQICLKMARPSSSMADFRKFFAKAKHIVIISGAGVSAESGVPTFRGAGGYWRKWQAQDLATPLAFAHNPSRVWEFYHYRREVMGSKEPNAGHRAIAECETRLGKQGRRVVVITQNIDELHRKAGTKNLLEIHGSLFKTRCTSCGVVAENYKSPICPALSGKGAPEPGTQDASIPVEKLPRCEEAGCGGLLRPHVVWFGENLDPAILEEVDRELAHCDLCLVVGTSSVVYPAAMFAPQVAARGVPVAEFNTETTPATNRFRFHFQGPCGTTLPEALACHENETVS
PAX8 reporter = lowers PAX8-driven luciferase in RMG-I cells. RMG-I TPO-luciferase reporter, SteadyGlo, 24 h. inhibition, % at 12.6 µM. 360,000 compounds, 1.2% hits. AID 652154;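 active = mean replicate inhibition at least 60% with every replicate also reaching 60%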;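 also: luciferase light reporting Pax8 driven TPO promoter activity; plate controls were median of neutral control wells for no effect and mitoxantrone controls for full effect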
Ecoli rRNA inh = selective bacterial rRNA inhibition in E. coli | 350,000 compounds, 1.6% hits | GFP signal change (wild-type ribosome), % (concentration not given with the values) | AID 720706 | E. coli WT GFP vs humanized-ribosome RFP mutants, fluorescence, 24 h; active compounds read low; DMSO median 0, no signal -100;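 active = significant combined selectivity score with lowered wild-type GFP, culture density cut under 30%, mutant RFP and density less affected; inactive = any of these conditions unmet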
EWS-Fli inh = EWS/Fli transcriptional activity inhibition | 350,000 compounds, 0.67% hits | inhibition, % at 12.6 µM | AID 651661 | A673 NR0B1-luciferase reporter, viability-normalised;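 active = mean inhibition of at least 50% after viability correction, with every replicate also passing that limit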;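 also: firefly luciferase signal divided by Alamar Blue viability fluorescence both relative to DMSO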
PGC1a acetyl inh = lowers PGC1a acetylation signal in U2OS cells | AlphaScreen anti-acetyl-lysine; with virally co-expressed GCN5 acetyltransferase | inhibition, % at 15.6 µM | 350,000 compounds, 0.17% hits;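 active = every replicate shows inhibition of at least 40%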;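 also: 0% = neutral control wells and 100% = positive control wells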
LGR2 inh = inhibitors of bursicon-induced Drosophila LGR2 receptor cAMP signaling | HEK293 LGR2, CRE-luciferase, bursicon-stimulated, 4 h | inhibition, % at 9.99 µM | 380,000 compounds, 0.35% hits | AID 720647;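 active = drop in luminescence signal, shown as inhibition above about 50% in the replicate tests, limit read from the data, passing the limit was not always enough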;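 also: agonist challenge used bursicon conditioned medium at about half maximal strength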
* marks the source's active call; other numbers are inactive results; ? = inconclusive; nt = no result given. An excerpt weighted towards active compounds, which were near 3.4% of everything screened.

SMILES | SIRT5 block | PAX8 reporter | Ecoli rRNA inh | EWS-Fli inh | PGC1a acetyl inh | LGR2 inh
CC(C)N(C(=O)[C@H]1C[C@H](CC(=O)NC(C)(C)C)C(=O)N2CCc3c([nH]c4cc(-c5ccco5)ccc34)[C@]12C)C(C)C | 27* | 19 | -1 | 2 | nt | -4
Cc1ccc(NC(=O)c2cc(C)n(-c3ccccc3)c2C)cc1 | 0 | 19 | -18 | 69* | 0 | nt
COCC1=C([C@H](O)c2ccccc2)[C@H](CO)[C@@H]2C(=O)N(C)C(=O)[C@@H]2C1 | -2 | -6 | nt | -3 | 2 | nt
CC(=O)c1sc(NC(=O)CCS(=O)(=O)c2ccc(C)cc2)nc1C | 1 | 85* | 11 | 5 | 5 | 14
CC(=O)c1cccc(NC(=O)Cn2cnc(S(=O)(=O)N3CCCCC3)c2)c1 | 5 | -3 | 3 | nt | 9 | -15
CCN(CC)C(=O)[C@H]1C[C@H](CC(=O)NCc2cccc(C(F)(F)F)c2)C(=O)N2CCc3c([nH]c4cc(CCC(=O)N(C)C)ccc34)[C@]12C | -6 | 20 | -9 | 9 | -20 | 9
CCCNC(=O)N1CC2(C1)[C@H](c1ccccc1)[C@H](CO)N2C(=O)C1CCC1 | -1 | nt | 4 | -6 | 1 | 7
Cc1nn(C)cc1NC(=O)C[C@@H]1CC[C@@H]2[C@@H](COc3ccc(NC(=O)C4CCC4)cc3C(=O)N2C)O1 | nt | -5 | -16* | -5 | 11 | -15
COc1cccc(N2CCN(C(=O)c3ccc(CS(=O)c4ccc(Cl)cc4)o3)CC2)c1 (centres undefined) | 3 | 38 | -22 | 56* | nt | -20
COc1ccccc1OCCSc1nc2ccccc2n1CC(O)CO (centres undefined) | 18* | 14 | 3 | 1 | 5 | -5
CNS(=O)(=O)c1cc(N(C)S(=O)(=O)c2ccc(C)cc2)c(C)cc1C | 6 | 10 | -45* | 5 | -8 | 25
COc1ccc(C#Cc2ccc3c(c2)[C@]2(C(=O)N3)[C@H](c3ccc(OCCO)cc3)N3[C@H](c4ccccc4)[C@H](c4ccccc4)OC(=O)[C@H]3[C@@H]2C(N)=O)cc1 | 0 | 73* | nt | 13 | -30 | nt
COCC(=O)Nc1cccc2ccccc12 | nt | 15 | nt | nt | nt | nt
O=C(C[C@H]1C=C[C@@H](NC(=O)c2ccncc2)[C@H](CO)O1)NCc1ccncn1 | 6 | -3 | -1 | nt | 29 | 6
CCS(=O)(=O)c1ncc(Cl)c(C(=O)Nc2ccc(S(=O)(=O)N3CCCC(C)C3)cc2)n1 (centres undefined) | 2 | 102* | -13 | nt | nt | 8
CO[C@@H](CN(C)S(=O)(=O)c1ccc(Cl)cc1)[C@@H](C)CN([C@H](C)CO)S(=O)(=O)c1cccc(Cl)c1 | 1 | 1 | 0 | 10 | -29 | 17
COc1ccc(C2=Nn3c(nnc3-c3ccccc3F)SC2)cc1OCC1CC1 | 4 | 50 | -15 | 56* | -7 | -2
C[C@H](CO)N1C[C@H](C)[C@H](CN(C)Cc2ccc(Cl)c(Cl)c2)Oc2ccc(NC(=O)CCCCCC(=O)Nc3ccccc3N)cc2CC1=O | 3 | 68* | -6 | 48 | 3 | 24
COc1ccc(C#Cc2ccc([C@@H]3[C@@H](CO)N4C(=O)CN(C(=O)c5ccccc5)C[C@@H]34)cc2)cc1 | 4 | nt | 5 | nt | 2 | 13
COc1cc([C@@H]2c3cc4c(cc3[C@@H](O)[C@H]3COC(=O)[C@H]23)OCO4)cc(OC)c1O[Si](C)(C)C(C)(C)C | nt | 47 | 5 | 1 | -6 | 20
O=C(C[C@H]1C[C@H]2c3cc(NC(=O)C4CCC4)ccc3O[C@H]2[C@H](CO)O1)NCCN1CCCCC1 | 35* | -2 | 5 | -10 | 5 | 1
S=c1[nH]nc(COc2ccccc2)n1/N=C/c1ccccc1Cl | -3 | 8 | -24* | -1 | 1 | 7
Cc1ccc(F)cc1NC(=O)N1CCN(c2ccnc3cc(Cl)ccc23)CC1 | 4 | -5 | -18 | 5 | 6 | 5
C[C@H]1CN([C@@H](C)CO)C(=O)Cc2cc(NS(=O)(=O)c3ccc(Cl)cc3)ccc2O[C@H]1CN(C)CC1CC1 | -1 | nt | 2 | -5 | 5 | 5
O=C(C1CC1)N1CC(=O)N2[C@H](CO)[C@@H](c3ccc(C#CCc4ccccc4)cc3)[C@@H]2C1 | 2 | 4 | -4 | 0 | -9 | 3
SMILES | SIRT5 block | PAX8 reporter | Ecoli rRNA inh | EWS-Fli inh | PGC1a acetyl inh | LGR2 inh
Oc1ccc(C[C@H]2CN([C@@H](Cc3ccccc3)CN3CCCC3CN3C(=S)NC[C@@H]3Cc3ccccc3)C(=S)N2CC2CCCCC2)cc1 (some centres undefined) | 1 | 15 | 9 | 11 | nt | 1
CCOC(=O)N(C)C[C@@H]1OCc2ccccc2-c2ccccc2C(=O)N([C@H](C)CO)C[C@@H]1C | 6 | nt | 3 | -6 | 5 | -4
C[C@H](CO)N1C[C@H](C)[C@@H](CN(C)Cc2cccc(C(=O)O)c2)Oc2cc(C#CCC3CCCC3)ccc2S1(=O)=O | 16* | 7 | nt | 4 | -6 | nt
COc1ccc(S(=O)(=O)N2CC[C@@H]3[C@H]2c2cc(-c4ccc(C#N)cc4)ccc2N[C@@H]3CO)cc1 | 8 | -59 | 6 | -1 | 1 | 8
C/C=C/c1cnc2c(c1)C(=O)N([C@H](C)CO)C[C@@H](C)[C@@H](CN(C)C(=O)Nc1c(C)noc1C)O2 | 0 | nt | 8 | -13 | -7 | -2
CC(C)NC(=O)N(C)C[C@@H]1Oc2ncc(-c3cccc(C#N)c3)cc2C(=O)N([C@H](C)CO)C[C@H]1C | -1 | nt | 2 | -7 | 5 | -4
C[C@@H]1CN([C@@H](C)CO)C(=O)c2cc(NS(=O)(=O)c3ccccc3)ccc2O[C@@H](C)CCCCO[C@H]1CN(C)Cc1ccc(C(F)(F)F)cc1 | 18* | ? | 2 | 9 | -6 | 24
C[C@@H]1CCCCO[C@@H](CN(C)Cc2ccc(C(F)(F)F)cc2)[C@@H](C)CN([C@@H](C)CO)C(=O)c2cc(NS(=O)(=O)c3ccc(Cl)cc3)ccc2O1 | 16* | 91* | 4 | -9 | -19 | 4
C/C=C/c1ccc2c(c1)O[C@H](CN(C)Cc1ccncc1)[C@@H](C)CN([C@@H](C)CO)S2(=O)=O | 0 | nt | -15 | 11 | -8 | 1
Cc1cc(C)c(NC(=O)CN2C(=O)NC3(CCCCC3)C2=O)c(C)c1 | -3 | nt | 4 | 5 | -12 | -4
O=S(=O)(c1ccc(Cl)cc1)n1cccn1 | 6 | 2 | 11 | 3 | 8 | 26
COc1ccc(NC(=O)CSc2nnc3ccc(-c4cccnc4)nn23)cc1OC | 17* | 15 | 6 | -1 | nt | -6
COc1ccc(S(=O)(=O)N(C)C[C@@H]2Oc3ccc(NC(=O)Cn4cnnn4)cc3CC(=O)N([C@H](C)CO)C[C@@H]2C)cc1 | -5 | nt | 4 | 5 | 3 | 13
CCC(=O)N(C)C[C@H]1Oc2cc(C#Cc3ccncc3)ccc2S(=O)(=O)N([C@H](C)CO)C[C@H]1C | 2 | nt | -4 | -3 | 10 | 8
O=C(C[C@H]1C[C@H]2c3cc(NC(=O)Nc4ccc(C(F)(F)F)cc4)ccc3O[C@H]2[C@H](CO)O1)NCCc1ccccc1 | -3 | -29 | -4 | 8 | 5 | 3
CCOc1ccc(CC(=O)Nc2cccc(-c3ccc4nnc(C)n4n3)c2)cc1 | 1 | 0 | -34* | 22 | nt | 11
Cc1c(C(=O)N2CCCC2)oc2ccc(Br)cc12 | 1 | -60 | -30* | nt | nt | -44
